This note sets out measurements from PubChem BioAssay (NCI).

The nature of assay [1]: NCI Yeast Anticancer Drug Screen. Data for the rad50 strain (AID 155).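 Further: 0% = growth of vehicle-only cultures of the same strain.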 The note with it: S. cerevisiae rad50 strain growth inhibition, stronger effect = higher value. The method in brief:
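Readout: growth inhibition relative to vehicle-treated cultures. Compound exposure was carried out in a genetically defined yeast strain deficient in DNA damage repair.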

A short description of assay [2]: NCI Yeast Anticancer Drug Screen. Data for the mec2-1 strain (AID 157). The note with it: S. cerevisiae mec2-1 strain, stronger effect = higher value. The method in brief: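 Each compound was tested on mec2-1 yeast, a strain altered in DNA damage repair or cell cycle control. Growth inhibition is reported relative to vehicle.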
Assay [3] is described as follows: NCI Yeast Anticancer Drug Screen. Data for the sgs1 mgt1 strain (AID 161).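 Further: 0% = growth of cultures given vehicle only.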 The note with it: S. cerevisiae sgs1 mgt1 strain, stronger effect = higher value. The gist of the method: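 Read-out: growth inhibition vs vehicle controls. Cells: mutant yeast strain deficient in DNA damage repair.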
Assay [4] in a line: NCI Yeast Anticancer Drug Screen. Data for the cln2 rad14 strain (AID 165).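 Further: 0% = growth equal to vehicle treated cultures.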 To be noted: S. cerevisiae cln2 rad14 strain, stronger effect = higher value. The method in brief: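 Test compounds were added to cln2 rad14 yeast cultures; inhibition of growth was then determined by comparison with vehicle treatment.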
The nature of assay [5]: NCI Yeast Anticancer Drug Screen. Data for the bub3 strain (AID 167). To be noted: S. cerevisiae bub3 mutant strain, stronger effect = higher value. The method in brief: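 Readout: yeast growth inhibition, expressed relative to vehicle-only wells. The test organism is a mutant strain from a panel with lesions in DNA repair or checkpoint genes.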
The nature of assay [6]: NCI Yeast Anticancer Drug Screen. Data for the mlh1 rad18 strain (AID 175). To be noted: S. cerevisiae mlh1 rad18 strain growth inhibition, stronger effect = higher value. The method in brief: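 Inhibition values reflect reduced growth of mutant yeast versus vehicle-treated controls following compound exposure; the mutations affect DNA damage repair.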
[7] abbreviates: at 5.0 µM (retest, dose inferred, filed as 0.5).
Where [8] appears, read: at 50.0 µM (retest, dose inferred, filed as 5.0).

About 79,000 compounds went through this panel and 15% of them were active in at least one assay; those are over-represented in the sample as a whole. Unmarked numbers belong to inactive results. Active and inactive are the calls of the source. No stated cut-off is given here; in the data, active means growth inhibition above about 70%; inactive means the rest.

For the compound `CCOC(=O)c1[nH]c2c([N+](=O)[O-])cccc2c1[N+](=O)[O-]`, the growth inhibition was -12% in assay [1] (setting [7]); 15% in assay [1] (setting [8]); 97% (active) in assay [1] (at 50.0 µM); -16% in assay [2] (setting [7]); 16% in assay [2] (setting [8]); 98% (active) in assay [2] (at 50.0 µM). Also, the growth inhibition is -3% in assay [3] (setting [7]); 9% in assay [3] (setting [8]); 94.8% (active) in assay [3] (at 50.0 µM); 4% in assay [4] (setting [7]); 25% in assay [4] (setting [8]); 98.6% (active) in assay [4] (at 50.0 µM). Besides, the growth inhibition in assay [5] (setting [7]) is 0%; in assay [5] (setting [8]), 7%; in assay [5] (at 50.0 µM), 98.8% (active); in assay [6] (setting [7]), -2%; in assay [6] (setting [8]), 37%; in assay [6] (at 50.0 µM), 99% (active).

With `COc1c(O)cc(C=O)cc1[N+](=O)[O-]`, the growth inhibition in assay [1] (setting [7]) was -7%; in assay [1] (setting [8]) it was 14%; in assay [1] (at 50.0 µM), 7.3%; in assay [2] (setting [7]), 1%; in assay [2] (setting [8]), 12%; in assay [2] (at 50.0 µM), 2.15%. For the same compound, the growth inhibition in assay [3] (setting [7]) is -1%; in assay [3] (setting [8]) it was 11%; in assay [3] (at 50.0 µM) it was 40.3%; in assay [4] (setting [7]) it was 4%; in assay [4] (setting [8]), 20%; in assay [4] (at 50.0 µM) it was 69.2%. Also, the growth inhibition in assay [5] (setting [7]) is -1%; in assay [5] (setting [8]), 1%; in assay [5] (at 50.0 µM), -9.85%; in assay [6] (setting [7]), -4%; in assay [6] (setting [8]), 14%; in assay [6] (at 50.0 µM), 8.1%.

`CC(=O)Nc1nc(Cl)c2ncn(C3CC(OC(=O)c4ccc(C)cc4)C(COC(=O)c4ccc(C)cc4)O3)c2n1` (configuration not stated): the growth inhibition in assay [1] (setting [7]) was -3%; in assay [1] (setting [8]) it was 0%; in assay [1] (at 50.0 µM), 53.1%; in assay [2] (setting [7]) it was 0%; in assay [2] (setting [8]) it was 6%; in assay [2] (at 50.0 µM), 27.4%. The growth inhibition in assay [3] (setting [7]) is 57%; in assay [3] (setting [8]), 3%; in assay [3] (at 50.0 µM) it was 60.1%; in assay [4] (setting [7]), -2%; in assay [4] (setting [8]), 0%; in assay [4] (at 50.0 µM) it was 63.4%. For the same compound, the growth inhibition in assay [5] (setting [7]) is 0%; in assay [5] (setting [8]), -2%; in assay [5] (at 50.0 µM), 33.2%; in assay [6] (setting [7]), -20%; in assay [6] (setting [8]) it was 0%; in assay [6] (at 50.0 µM), 48.6%.

With `CC1(C)C2CCC(C2)C1OC(=O)c1ccccc1C(=O)O` (configuration not stated), the growth inhibition was -7% in assay [1] (setting [7]); 11% in assay [1] (setting [8]); 1.45% in assay [1] (at 50.0 µM); -2% in assay [2] (setting [7]); 0% in assay [2] (setting [8]); 12.9% in assay [2] (at 50.0 µM). Also, the growth inhibition in assay [3] (setting [7]) is -5%; in assay [3] (setting [8]) it was 6%; in assay [3] (at 50.0 µM) it was -6.05%; in assay [4] (setting [7]) it was 10%; in assay [4] (setting [8]) it was 15%; in assay [4] (at 50.0 µM) it was 76.2% (active). Besides, the growth inhibition in assay [5] (setting [7]) is -2%; in assay [5] (setting [8]) it was 26%; in assay [5] (at 50.0 µM) it was 71% (active); in assay [6] (setting [7]) it was -21%; in assay [6] (setting [8]), 6%; in assay [6] (at 50.0 µM) it was 32.7%.

As to `CC(C)(C)NCc1cc(C(C)(C)C)cc(-c2ccc(Cl)cc2)c1O`, the growth inhibition in assay [1] (setting [7]) was 26%; in assay [1] (setting [8]), 92% (active); in assay [1] (at 50.0 µM), 84.8% (active); in assay [2] (setting [7]), 13%; in assay [2] (setting [8]) it was 91% (active); in assay [2] (at 50.0 µM), 88.4% (active). Further, the growth inhibition in assay [3] (setting [7]) is 7%; in assay [3] (setting [8]), 88% (active); in assay [3] (at 50.0 µM), 86.5% (active); in assay [4] (setting [7]), 44%; in assay [4] (setting [8]), 55%; in assay [4] (at 50.0 µM) it was 76.8% (active). Moreover, the growth inhibition in assay [5] (setting [7]) is 12%; in assay [5] (setting [8]) it was 91% (active); in assay [5] (at 50.0 µM), 83.9% (active); in assay [6] (setting [7]) it was 25%; in assay [6] (setting [8]), 93% (active); in assay [6] (at 50.0 µM) it was 84.6% (active).

In the case of `COc1ccc(CN2CCCN(Cc3ccc(OC)cc3)C2Cc2cc(Cl)ccc2OC)cc1`, the growth inhibition in assay [1] (setting [7]) is -3%; in assay [1] (setting [8]), 58%; in assay [1] (at 50.0 µM) it was 82.4% (active); in assay [2] (setting [7]), -3%; in assay [2] (setting [8]) it was 61%; in assay [2] (at 50.0 µM), 48.8%. In addition, the growth inhibition is -44% in assay [3] (setting [7]); 63% in assay [3] (setting [8]); 80.7% (active) in assay [3] (at 50.0 µM); -6% in assay [4] (setting [7]); 19% in assay [4] (setting [8]); 33.4% in assay [4] (at 50.0 µM). Also, the growth inhibition in assay [5] (setting [7]) was -5%; in assay [5] (setting [8]) it was 56%; in assay [5] (at 50.0 µM), 56.5%; in assay [6] (setting [7]), 18%; in assay [6] (setting [8]), 85% (active); in assay [6] (at 50.0 µM) it was 77.8% (active).

For `Cc1ccc(C)c(N2C/C(=N\NC(=O)CC#N)C(c3nc4ccccc4s3)C(=O)C2=O)c1` (configuration not stated), the growth inhibition was 0% in assay [1] (setting [7]); 1% in assay [1] (setting [8]); 7.9% in assay [1] (at 50.0 µM); 0% in assay [2] (setting [7]); 2% in assay [2] (setting [8]); -0.3% in assay [2] (at 50.0 µM). The growth inhibition in assay [3] (setting [7]) is -3%; in assay [3] (setting [8]), -3%; in assay [3] (at 50.0 µM), -5.2%; in assay [4] (setting [7]) it was -3%; in assay [4] (setting [8]), -1%; in assay [4] (at 50.0 µM), 12.6%. For the same compound, the growth inhibition in assay [5] (setting [7]) is 33%; in assay [5] (setting [8]) it was 19%; in assay [5] (at 50.0 µM), -0.3%; in assay [6] (setting [7]), 1%; in assay [6] (setting [8]), 1%; in assay [6] (at 50.0 µM), 20.9%.

Take `CCOC(=O)C(F)C(Br)C(=O)OCC` (configuration not stated): the growth inhibition in assay [1] (setting [7]) is 22%; in assay [1] (setting [8]), 98% (active); in assay [1] (at 50.0 µM), 90.5% (active); in assay [2] (setting [7]), 28%; in assay [2] (setting [8]), 99% (active); in assay [2] (at 50.0 µM), 91.8% (active). The growth inhibition in assay [3] (setting [7]) is 100% (active); in assay [3] (setting [8]) it was 100% (active); in assay [3] (at 50.0 µM), 91.5% (active); in assay [4] (setting [7]) it was 98% (active); in assay [4] (setting [8]), 98% (active); in assay [4] (at 50.0 µM), 89.8% (active). Besides, the growth inhibition in assay [5] (setting [7]) was 99% (active); in assay [5] (setting [8]), 100% (active); in assay [5] (at 50.0 µM) it was 90.7% (active); in assay [6] (setting [7]) it was 49%; in assay [6] (setting [8]) it was 98% (active); in assay [6] (at 50.0 µM) it was 90% (active).

For `CCN(CC)CCCC(=O)Nc1cc(OC)cc2cccnc12`, the growth inhibition in assay [1] (setting [7]) was 2%; in assay [1] (setting [8]), 0%; in assay [1] (at 50.0 µM) it was 3.65%; in assay [2] (setting [7]), 15%; in assay [2] (setting [8]), -3%; in assay [2] (at 50.0 µM), 6.3%. Besides, the growth inhibition is 8% in assay [3] (setting [7]); 1% in assay [3] (setting [8]); -4.7% in assay [3] (at 50.0 µM); 1% in assay [4] (setting [7]); -1% in assay [4] (setting [8]); -2.55% in assay [4] (at 50.0 µM). For the same compound, the growth inhibition in assay [5] (setting [7]) is 1%; in assay [5] (setting [8]), -3%; in assay [5] (at 50.0 µM), -1.85%; in assay [6] (setting [7]), 2%; in assay [6] (setting [8]), -1%; in assay [6] (at 50.0 µM), 13.4%.
